# From the supplement of paper PMC10681739
# Assays:
# ETS1 [1] = target: T1, ETS1 (UniProt P14921); experiment: ETS1 binding intensity (PBM fluorescence), ETS1 alone (arbitrary fluorescence units); higher = stronger binding; conditions: ETS1 concentration 1 nM; RUNX1 concentration 0 nM
# T1 sequence: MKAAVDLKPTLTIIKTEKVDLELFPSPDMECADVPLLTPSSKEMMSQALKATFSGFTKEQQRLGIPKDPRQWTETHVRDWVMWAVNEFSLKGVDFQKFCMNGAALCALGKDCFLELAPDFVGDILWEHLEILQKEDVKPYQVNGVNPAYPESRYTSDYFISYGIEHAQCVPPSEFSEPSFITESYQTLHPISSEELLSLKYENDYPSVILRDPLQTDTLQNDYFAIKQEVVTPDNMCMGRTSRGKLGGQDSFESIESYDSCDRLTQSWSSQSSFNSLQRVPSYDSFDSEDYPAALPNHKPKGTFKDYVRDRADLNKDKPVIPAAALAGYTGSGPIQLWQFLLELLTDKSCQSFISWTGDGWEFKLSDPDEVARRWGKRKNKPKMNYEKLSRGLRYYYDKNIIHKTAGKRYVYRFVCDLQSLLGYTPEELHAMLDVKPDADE
# RUNX1 = RUNX1 (UniProt Q01196); experiment: RUNX1 binding intensity (PBM fluorescence), RUNX1 alone (arbitrary fluorescence units); higher = stronger binding; conditions: RUNX1 concentration 2 nM; ETS1 concentration 0 nM
# Description: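 Cooperative gcPBM on 36-bp genomic probes with neighbouring ETS1 and RUNX1 sites. Recombinant human RUNX1 (2 nM) was incubated alone or with ETS1 (25 nM) and detected with anti-RUNX1 antibody plus Alexa488 secondary. Values are medians over 4 replicate spots; the RUNX1+ETS1 data were normalised to the RUNX1-only data. The probes sit in constant array flanks that are not printed.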
# ETS1 [2] = target: T1, ETS1; experiment: ETS1 binding intensity (PBM fluorescence) in presence of RUNX1, normalised to ETS1-only experiment (arbitrary fluorescence units); higher = stronger binding; conditions: ETS1 concentration 1 nM; RUNX1 concentration 25 nM
# 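Throughout, for RUNX1 binding intensity (PBM fluorescence), RUNX1 alone: Full-length recombinant human RUNX1 bound to double-stranded 36-bp genomic probes on a high-density microarray, scored as Alexa488 fluorescence per spot via anti-RUNX1 antibody, median of four replicate spots.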
# RUNX1, sequence (Q01196 whole entry): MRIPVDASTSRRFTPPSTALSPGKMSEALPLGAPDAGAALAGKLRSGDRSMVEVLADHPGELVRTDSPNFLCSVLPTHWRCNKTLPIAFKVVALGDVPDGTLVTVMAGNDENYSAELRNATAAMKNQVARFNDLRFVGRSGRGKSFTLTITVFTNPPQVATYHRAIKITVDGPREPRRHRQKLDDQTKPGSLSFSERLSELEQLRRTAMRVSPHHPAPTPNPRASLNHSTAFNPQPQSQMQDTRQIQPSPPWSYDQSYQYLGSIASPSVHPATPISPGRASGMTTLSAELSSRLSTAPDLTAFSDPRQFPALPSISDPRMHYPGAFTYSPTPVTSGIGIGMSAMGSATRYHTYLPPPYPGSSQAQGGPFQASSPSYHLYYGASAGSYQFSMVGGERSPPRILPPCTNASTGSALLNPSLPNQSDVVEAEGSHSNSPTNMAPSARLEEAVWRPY
sequence,measurement,setting,value
GCCGGAAGCCACGCAGGGCCACGTCTGCGGTTCTGA,ETS1 binding intensity,ETS1 [1],976
same,RUNX1 binding intensity,RUNX1,826
AGCCGTCATTCAGGATGTGGTGACAGACATGGAGAC,ETS1 binding intensity,ETS1 [1],1200
same,RUNX1 binding intensity,RUNX1,769
GATCTGCTTGGCTTCCTGTGGTCGCTGACTCACAGT,ETS1 binding intensity,ETS1 [1],905
GTTGCAGGAAACGATGGGTTTTGTGGTATGAACTGC,ETS1 binding intensity,ETS1 [1],813
CAGAGACACCTGCGGAAGCCACAGGGAGGTCACAGA,ETS1 binding intensity,ETS1 [1],495
ATGCGAGTCTGCTTCCTGCCACAAATCACAATTTGA,ETS1 binding intensity,ETS1 [1],665
GCAAGGTGGAGAGGAGGATGTGGCTTACCAGCAATT,ETS1 binding intensity,ETS1 [1],1280
TCAGGAAGTGGTGTGACCAGCATGTGAACCGCGGCA,ETS1 binding intensity,ETS1 [1],681
CCGGGCCTCCAGACGGAACTGTGGGCGAGGGGAGGG,ETS1 binding intensity,ETS1 [1],470
ATTACAGGAAGTATGTCCTCCTCTGCCTAACCACTG,ETS1 binding intensity,ETS1 [1],2270
same,RUNX1 binding intensity,RUNX1,831
AACCCGGAAGTGGACACGGAGCTCGGCTGCGGCTCC,ETS1 binding intensity,ETS1 [1],1750
same,RUNX1 binding intensity,RUNX1,705
TTTCAAAACCCGGAAATGACCGCCAGGCTGGCATCA,ETS1 binding intensity,ETS1 [1],7800
same,RUNX1 binding intensity,RUNX1,859
AGGGGAGGAACCAGGAAGTTGTGGTAAACTGTAGCA,ETS1 binding intensity,ETS1 [1],2490
same,RUNX1 binding intensity,RUNX1,982
AGGCCGCCTACAGGATGTTGGAAACCACAGGGCCCG,ETS1 binding intensity,ETS1 [1],2910
same,RUNX1 binding intensity,RUNX1,765
same,ETS1 binding intensity,ETS1 [2],29100
CCTACACTTCCCAGAGAACCTAGCGGTTACGCCAAC,ETS1 binding intensity,ETS1 [1],401
same,RUNX1 binding intensity,RUNX1,1340
same,ETS1 binding intensity,ETS1 [2],505
CTTGTGAAATGTATCCTGTGGTTGCCGGCTGAAGTG,ETS1 binding intensity,ETS1 [1],499
same,RUNX1 binding intensity,RUNX1,848
same,ETS1 binding intensity,ETS1 [2],419
